Lamin A splicing: modulators of lamin A splicing | HeLa LMNA splicing GFP/RFP minigene ratio, 48 h | Potency, µM (doses to about 46.1 µM), inactives show top-dose ratio change, negative = inhibition, usual class: inhibitors | 200,000 tested, 0.01% active | AID 1487; active = well fitted inhibition curve with a large enough effect in the signal ratio, with a control signal flat, not every such curve was filed as active; inconclusive = small, poorly fitted or top-dose-only effect, or effect the other way, or a change in a side signal; the % refers to the signal ratio; note: potency is the fitted concentration of half-maximal effect; % is set by controls: 0 for no effect and ±100 for the full control effect
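Read-out is the ratio of GFP to DsRed2 object intensity, acquired by 488 nm laser-scanning cytometry on HeLa lamin A-EGFP minigene reporter cells. Compound incubation 48 hrs at 37 °C in Opti-MEM with 2% FBS; DMSO 0.5% final.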
MBNL1-CUG inh: inhibitors of human MBNL1 binding to CUG repeat RNA; Q9NR56; TR-FRET MBNL1-His/biotin-(CUG)12 binding, 665/545 ratio; Potency, µM (top dose mostly 57.5 µM), for inactives: top-dose activity change, negative = inhibition, hits mostly inhibitors; 280,000 tested, 0.036% active; AID 2675; active = well fitted inhibition curve with a large enough effect in the signal ratio, with a control signal flat, not every such curve was filed as active; inconclusive = small, poorly fitted or top-dose-only effect, or effect the other way, or a change in a side signal; inactive = no such curve, though single readings can be large or run the other way; the % refers to the signal ratio; note: potency is the fitted concentration of half-maximal effect; % is set by controls: 0 for no effect and ±100 for the full control effect
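Inhibition of protein-RNA binding appears as loss of TR-FRET between terbium anti-His antibody on MBNL1-His and streptavidin-XL665 on biotin-(CUG)12. Activity is normalized to buffer-only and uninhibited-complex controls.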
CBFb-RUNX1 inh: blocks binding between human CBF-beta and RUNX1. AlphaScreen CBFb-His/RUNX1-biotin binding, biochemical. 230,000 tested, under 10 active. AID 1477. Q01196+Q13951. Potency, µM (doses to about 59.8 µM), inactives show top-dose activity, negative = inhibition, hits mostly inhibitors; note: % of control where 0% means no effect
Target sequence (Q01196 whole entry, looked up): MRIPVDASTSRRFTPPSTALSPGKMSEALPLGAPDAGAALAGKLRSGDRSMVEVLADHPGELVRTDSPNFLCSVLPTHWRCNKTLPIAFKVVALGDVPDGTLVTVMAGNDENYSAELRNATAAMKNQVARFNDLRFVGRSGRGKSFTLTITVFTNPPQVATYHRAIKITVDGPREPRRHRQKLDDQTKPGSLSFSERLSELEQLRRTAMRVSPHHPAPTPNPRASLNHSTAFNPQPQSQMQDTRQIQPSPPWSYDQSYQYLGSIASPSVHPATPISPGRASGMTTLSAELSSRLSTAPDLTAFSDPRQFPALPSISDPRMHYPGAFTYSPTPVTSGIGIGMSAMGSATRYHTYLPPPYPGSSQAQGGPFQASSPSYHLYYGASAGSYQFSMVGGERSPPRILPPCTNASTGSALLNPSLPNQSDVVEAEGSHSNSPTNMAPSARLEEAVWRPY
Target sequence (Q13951 whole entry, looked up): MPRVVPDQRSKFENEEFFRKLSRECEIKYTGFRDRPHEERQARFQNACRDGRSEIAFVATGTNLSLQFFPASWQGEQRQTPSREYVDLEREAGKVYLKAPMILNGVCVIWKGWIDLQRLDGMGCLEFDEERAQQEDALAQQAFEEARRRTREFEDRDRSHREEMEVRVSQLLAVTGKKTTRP
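CBF-beta (His) and RUNX1 (biotin), 30 nM each; 20 min preassociation; + compound, 15 min; + beads 50 ng each (Ni, streptavidin), 90 min; RT; AlphaScreen read.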
MBNL1 TRFRET: MBNL1-poly(CUG) RNA binding inhibition confirmed | shares compounds with MBNL1-CUG inh | 140 tested, 50% active | Potency, µM (doses to about 57.6 µM), for inactives: at the highest dose activity change, negative = inhibition, usual class: inhibitors | TR-FRET MBNL1-His / biotin-(CUG)12 binding, 60 min
MBNL1 AlphaScrn: MBNL1-CUG RNA binding inhibition, AlphaScreen validation. shares compounds with MBNL1-CUG inh. AlphaScreen MBNL1-His / biotin-(CUG)12 binding. Potency, µM (series often up to 57.7 µM), without a hit: top-dose activity, negative = inhibition, actives largely listed as inhibitors. 140 tested, 30% active
Menin-MLL HTRF: hit in HTRF counterscreen for MBNL1-poly(CUG) binding inhibitors. shares compounds with MBNL1-CUG inh. His-Menin/biotin-MLL peptide TR-FRET counterscreen. Potency, µM (doses to about 57.6 µM), without a hit: at the highest dose activity, negative = inhibition, actives largely listed as inhibitors. 120 tested, 20% active. AID 651843
The depositor's hits bear a star; ? = inconclusive; nt = not tested or not shown; [ ] = remark or other dose. Only some compounds are listed: those with a hit (about 0.039% of all), similar ones and a draw of the others. Unless noted, calls come from the whole dose curve; as a rule, active = well fitted curve in the direction sought with a large enough effect; inconclusive = small, poorly fitted or top-dose-only effect, or another doubt; inactive = no such curve, though single readings can be large; an effect the other way counts as inactive or inconclusive.

SMILES	Lamin A splicing	MBNL1-CUG inh	CBFb-RUNX1 inh	MBNL1 TRFRET	MBNL1 AlphaScrn	Menin-MLL HTRF
C=CCOC(=O)C(C(C)=O)C(NC(=O)OC)c1ccco1 (stereo not drawn)	nt	nt	8%[13.1 µM]	nt	nt	nt
O=C(Nc1ccc(F)c(Cl)c1)Nn1cnnc1	nt	40µM*	nt	13µM*	-19%	?
CN(C)c1nc(-c2ccoc2)nc2ccccc12	-7%	nt	nt	nt	nt	nt
CN(Cc1ccccc1)C(=O)c1ccc(CSc2nc3cccnc3n2Cc2ccccc2)cc1	-10%[46 µM]	nt	nt	nt	nt	nt
O=C(COc1ccccc1Cl)OCc1cc(=O)n2nc(C3CCCCC3)sc2n1	2%[46 µM]	nt	nt	nt	nt	nt
COCC1=C2c3ccccc3[C@H](C[N+](=O)[O-])C(C(=O)OC)(C(=O)OC)CC2C2C(=O)N(c3ccccc3)C(=O)C2C1 (stereo partly drawn)	nt	nt	-3%	nt	nt	nt
CCOC(=O)C1(CCOc2ccccc2)CCN(Cc2ccncc2)CC1	nt	-7%	1%	nt	nt	nt
CC(C)=NOCc1ccc(-c2cc(-c3ccccc3)no2)cc1	nt	nt	13%[13.1 µM]	nt	nt	nt
CC1NC(=O)NC1CCCCC(=O)O (stereo not drawn)	2%	-13%	5%	nt	nt	nt
Cc1cn(C2OC(COC(=O)c3ccccc3)C(OC(=O)c3ccccc3)C2OC(=O)c2ccccc2)c(=O)[nH]c1=O (stereo not drawn)	-7%	7%	-2%	nt	nt	nt
O=C(Nc1ccccc1Cl)C1CC(=O)N(c2ccccc2)C1 (stereo not drawn)	nt	-2%	0%	nt	nt	nt
Cc1cc(-n2c(SCC(=O)NCc3ccccc3)nc3ccsc3c2=O)ccc1Cl	-7%[46 µM]	nt	nt	nt	nt	nt
O=C(/C=C/c1cccs1)Nc1scc(-c2ccccc2)c1C(=O)O	-2%[9.22 µM]	nt	-10%	21µM*	13µM*	10%
CCOC(=O)CCCCC(=O)c1[nH]c(=O)[nH]c1CSc1nc(C)cc(C)n1	-4%	32µM*	-13%	26µM*	4.1µM*	-22%
Cc1cccn2c3c(c(=O)nc12)C(c1ccc(F)cc1)CC(=O)N3 (stereo not drawn)	-16%[46 µM]	nt	nt	nt	nt	nt
O=C(OCC1OC(OC(=O)c2cc(O)c(O)c(OC(=O)c3cc(O)c(O)c(O)c3)c2)[C@@H](OC(=O)c2cc(O)c(O)c(OC(=O)c3cc(O)c(O)c(O)c3)c2)C(OC(=O)c2cc(O)c(O)c(OC(=O)c3cc(O)c(O)c(O)c3)c2)C1OC(=O)c1cc(O)c(O)c(OC(=O)c2cc(O)c(O)c(O)c2)c1)c1cc(O)c(O)c(OC(=O)c2cc(O)c(O)c(O)c2)c1 (stereo partly drawn)	?	nt	nt	0.41µM*	0.029µM*	nt
CC(C)C(=O)Nc1ccc2nc(SCCOc3ccccc3)sc2c1	17%[46 µM]	nt	nt	nt	nt	nt
CC(C)c1nc2ccc(C(=O)Nc3ccccc3F)cc2o1	13%[46 µM]	nt	nt	nt	nt	nt
Cc1ccc(NC(=O)CCCCCC2NC(=O)NC2C)cc1 (stereo not drawn)	2%	0.045µM*	nt	nt	nt	nt
Cc1ccc(/C=c2/sc3n(c2=O)CCCN=3)o1	-4%	35%	-21%	?	-13%	35%
CCn1c(=O)n(CC)c2cc(N3CCCCC3)c(NC(=O)Nc3cc(C)cc(C)c3)cc21	-20%[46 µM]	nt	nt	nt	nt	nt
COc1cccc(/C=N/Nc2nccnc2Cl)c1O	nt	?	?	?	3.7µM*	26%
COCCNC(=O)C(c1cccs1)N(C(=O)Cn1nnc2ccccc21)c1ccc(OC)cc1 (stereo not drawn)	-13%	28µM*	0%	-4%	-11%	2%
O=C(CSc1n[nH]c(-c2ccncc2)n1)NC1CCS(=O)(=O)C1 (stereo not drawn)	0%	7.9µM*	-3%	10µM*	7%	?
N#Cc1c(N2CCCC2)nc(N)c2c(N)nc(N3CCCC3)cc12	-3%	nt	?	5.2µM*	0.65µM*	22%
SMILES	Lamin A splicing	MBNL1-CUG inh	CBFb-RUNX1 inh	MBNL1 TRFRET	MBNL1 AlphaScrn	Menin-MLL HTRF
COCCNC(=O)CCc1nnc(Cc2ccc(-c3ccccc3)cc2)o1	4%[46 µM]	-1%	-1%	nt	nt	nt
O=C(CCCCC(=O)NCCCc1ccccc1)NCCCc1ccccc1	nt	-1%	nt	nt	nt	nt
O=C1C2=CC[C@H]3C(=O)N(C4CCCCC4)C(=O)[C@@H]3[C@@H]2[C@H](O)[C@@H]2O[C@H]12	nt	nt	-13%[13.1 µM]	nt	nt	nt
Cn1nc(-c2ccc(Cl)cc2)nc2c(=O)n(C)c(=O)nc1-2	?	?	nt	0.65µM*	0.26µM*	56%
C/C1=C2/[N-]C(C(CC(N)=O)[C@@]2(C)CCC(=O)NCC(C)OP(=O)([O-])O[C@H]2[C@@H](O)[C@@H](n3cnc4cc(C)c(C)cc43)O[C@@H]2CO)[C@]2(C)N=C(/C(C)=C3N=C(/C=C4N=C1C(CCC(N)=O)C\4(C)C)[C@@H](CCC(N)=O)[C@]\3(C)CC(N)=O)[C@@H](CCC(N)=O)[C@]2(C)CC(N)=O.CC(=O)O.[Co] (stereo partly drawn)	nt	nt	nt	8.2µM*	2.6µM*	nt
CCc1ccc(NC(=O)N2CCN(Cc3nc4ccc(C)cc4o3)CC2)cc1	-24%[46 µM]	nt	nt	nt	nt	nt
CCOC(=O)Cn1c(=O)n(CC2CCCO2)c2nc(-c3ccc(OCC)cc3)nc(C(N)=O)c21 (stereo not drawn)	-2%[46 µM]	nt	nt	nt	nt	nt
Cc1ccc2c(c1)N(C(=O)N1CCC(C(=O)NCc3cccs3)CC1)CC(C)O2 (stereo not drawn)	-5%[46 µM]	nt	nt	nt	nt	nt
Cc1cccc(C)c1NC(=O)CCCCCC1NC(=O)NC1C (stereo not drawn)	nt	0.71µM*	?	nt	nt	nt
CN(C)c1ccc(C(CNS(=O)(=O)c2ccc(Cl)cc2)N2CCCC2)cc1 (stereo not drawn)	-6%[46 µM]	nt	nt	nt	nt	nt
CCCCC(=O)c1ccc(O)cc1	0%	3%	3%	nt	nt	nt
CCCCN1C(=O)N(C)C2NC(=O)NC21 (stereo not drawn)	2%	?	-5%	nt	nt	nt
CC(C)C[C@H](NC(=O)[C@@H]1CCC(=O)N1)C(=O)N[C@@H](Cc1ccc(O)cc1)C(=O)N[C@@H](CCC(=O)O)C(=O)N[C@@H](CC(N)=O)C(=O)N[C@@H](CCCCN)C(=O)N1CCC[C@H]1C(=O)N[C@@H](CCCN=C(N)N)C(=O)N[C@@H](CCCN=C(N)N)C(=O)N1CCC[C@H]1C(=O)N[C@@H](Cc1ccc(O)cc1)C(=O)O	nt	nt	5%	nt	nt	nt
Cc1cc(N2CCN(C)CC2)nc2ccc(NC(=O)Nc3ccc(Cl)cc3)cc12	-10%[46 µM]	nt	nt	nt	nt	nt
Cc1ccc(S(=O)(=O)Oc2ccccc2/C=N/N=C(N)N)cc1	-27%[46 µM]	18µM*	-12%	16µM*	-27%	?
N#Cc1c(N)nc(SCC(=O)NCCc2ccccc2)c(C#N)c1-c1cccs1	11%	134%	?	?	-3%	0%
COc1cc2c(c(OC)c1OC)-c1ccc(OC)c(=O)cc1[C@@H](NC=O)CC2	nt	nt	-2%	nt	nt	nt
O=c1ccc2ccc(OS(=O)(=O)O)cc2o1	nt	nt	7%	nt	nt	nt
CC1(C)CCC2=C(O1)c1ccccc1C(=O)C2=O	?	?	?	?	20µM*	nt
CC(C)CO/N=C1/C[C@@H](O)[C@@H](O)[C@@H]2[C@@H]3C(=O)N([C@@H](C)c4ccccc4)C(=O)[C@H]3CC[C@@H]12	nt	nt	6%[13.1 µM]	nt	nt	nt
